Test results from PubChem BioAssay (Tox21).
Where “and” joins values, the source holds several entries; their conditions need not be identical. Equal values may be shown once. Records with an inconclusive call do not appear. Where a call stands in place of a potency, no number is given. Some structures have more than one record in an assay (separate samples or runs), and their calls can disagree. Calls of active or inactive are those of the source. Unless noted, calls follow the shape of the dose curve; as a rule, active = well fitted curve in the direction sought with a large enough effect in the repeat runs; inconclusive = weak or mixed curves; inactive = no such curve, though single readings can be large; an effect the other way counts as inactive or inconclusive.

Assays:
[1] = qHTS assay to identify small molecule antagonists of the thyroid receptor (TR) signaling pathway - cell viability counter screen (AID 743064); also: nearly all actives have a fitted effect of over 50% in size
In short: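 GH3.TRE-Luc rat pituitary cells dosed after 4 hr plating, co-stimulated with T3 at 1 nM final, incubated 23.5 h at 37 C. Viability measured in the same wells by CellTiter-Fluor fluorescence after 30 min further at 37 C.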

[2] = qHTS assay to identify small molecule antagonists of the thyroid receptor (TR) signaling pathway (AID 743065); also: series mostly up to about 70 µM; nearly all actives have a fitted effect of over 55% in size
In short: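 GH3.TRE-Luc rat pituitary cells carrying two TR response elements driving luciferase were plated for 4 h, given compound plus 1 nM T3 (final), and incubated 23.5 h at 37 C. ONE-Glo luminescence measured reporter inhibition; CellTiter-Fluor fluorescence tracked cytotoxicity.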

[3] = system: thyroid hormone receptor (rat, GH3 cells); assay: qHTS assay to identify small molecule agonists of the thyroid receptor (TR) signaling pathway (AID 743066; calls by dose curve)
[4] = target: Estrogen receptor (Homo sapiens) (UniProt P03372); assay: qHTS assay to identify small molecule antagonists of the estrogen receptor alpha (ER-alpha) signaling pathway (AID 743069; active = well fitted curve in the direction sought with a large enough effect in the signal ratio in the repeat runs, not every such curve was filed as active; the % refers to the signal ratio)
Sequence of Estrogen receptor (Homo sapiens) (P03372 whole entry, looked up): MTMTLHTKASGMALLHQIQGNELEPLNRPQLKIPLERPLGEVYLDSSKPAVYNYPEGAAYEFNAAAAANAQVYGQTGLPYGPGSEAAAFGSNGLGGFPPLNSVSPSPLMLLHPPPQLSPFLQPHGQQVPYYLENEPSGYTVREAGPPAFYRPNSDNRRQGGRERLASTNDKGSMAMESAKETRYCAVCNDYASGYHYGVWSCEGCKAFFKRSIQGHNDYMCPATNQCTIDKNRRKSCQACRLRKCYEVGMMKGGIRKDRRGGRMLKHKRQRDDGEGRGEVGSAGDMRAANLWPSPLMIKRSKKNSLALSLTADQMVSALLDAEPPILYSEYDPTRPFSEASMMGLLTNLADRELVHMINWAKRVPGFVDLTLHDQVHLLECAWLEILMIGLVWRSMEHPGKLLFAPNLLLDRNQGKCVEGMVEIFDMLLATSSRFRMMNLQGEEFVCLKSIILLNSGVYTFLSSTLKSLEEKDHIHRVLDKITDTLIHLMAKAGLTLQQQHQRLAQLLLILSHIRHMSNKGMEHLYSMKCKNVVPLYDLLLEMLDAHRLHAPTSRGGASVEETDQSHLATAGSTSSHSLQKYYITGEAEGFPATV
In short: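 HEK293 cells stably carrying an ER-alpha-UAS-bla beta-lactamase reporter were pre-cultured overnight in 2% charcoal-stripped FBS medium. Test compounds in DMSO were added together with 17beta-estradiol for 18 hr at 37C. Read-out was fluorescence after 2 hr with LiveBLAzer B/G FRET substrate at room temperature.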

[5] = qHTS assay to identify small molecule antagonists of the estrogen receptor alpha (ER-alpha) signaling pathway - cell viability counter screen (AID 743074; calls by dose curve; also: nearly all actives have a fitted effect of over 45% in size)
[6] = target: Estrogen receptor (Homo sapiens) (UniProt P03372); assay: qHTS assay to identify small molecule agonists of the estrogen receptor alpha (ER-alpha) signaling pathway (AID 743075; calls by dose curve)
[7] = target: Estrogen receptor (Homo sapiens) (UniProt P03372); assay: qHTS assay to identify small molecule agonists of the estrogen receptor alpha (ER-alpha) signaling pathway using the BG1 cell line (AID 743079); also: nearly all actives have a fitted effect of over 20% in size; also: potency is read from the fitted curve at half-maximal effect
[8] = qHTS assay to identify small molecule antagonists of the estrogen receptor alpha (ER-alpha) signaling pathway using the BG1 cell line (AID 743080; calls by dose curve;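 also: BG1 cells stimulated with 17beta-estradiol alongside compound; series mostly up to about 70 µM; nearly all actives have a fitted effect of over 25% in size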)
In short: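 Luciferase inhibition measured with ONE-Glo after 30 min at RT in BG1Luc4E2 cells given test compounds and 17beta-estradiol for 21.5 h at 37 C; CellTiter-Fluor viability read in the same wells beforehand.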

[9] = qHTS assay to identify small molecule antagonists of the estrogen receptor alpha (ER-alpha) signaling pathway using the BG1 cell line - cell viability counter screen (AID 743081);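 also: compound given together with 17beta-estradiol as the ER stimulus; series mostly up to about 70 µM; nearly all actives have a fitted effect of over 45% in size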
[10] = target: Aromatase (Homo sapiens) (UniProt P11511); assay: qHTS assay to identify aromatase inhibitors (AID 743083); also: series mostly up to about 70 µM; nearly all actives have a fitted effect of over 55% in size
Sequence of Aromatase (Homo sapiens) (P11511 whole entry, looked up): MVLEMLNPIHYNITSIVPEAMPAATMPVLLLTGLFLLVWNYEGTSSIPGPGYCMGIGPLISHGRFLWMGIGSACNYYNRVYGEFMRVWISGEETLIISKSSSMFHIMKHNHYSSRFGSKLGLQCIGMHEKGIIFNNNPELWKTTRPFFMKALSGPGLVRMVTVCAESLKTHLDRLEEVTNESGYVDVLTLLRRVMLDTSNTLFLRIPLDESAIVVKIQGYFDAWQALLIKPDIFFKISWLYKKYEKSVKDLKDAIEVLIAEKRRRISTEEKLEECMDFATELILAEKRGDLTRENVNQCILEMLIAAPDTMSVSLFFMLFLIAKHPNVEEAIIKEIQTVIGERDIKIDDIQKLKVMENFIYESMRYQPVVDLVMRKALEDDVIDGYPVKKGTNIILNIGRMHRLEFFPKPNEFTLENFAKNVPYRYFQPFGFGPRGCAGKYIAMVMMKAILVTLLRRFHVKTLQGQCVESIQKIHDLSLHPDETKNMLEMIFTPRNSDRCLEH

[11] = qHTS assay to identify aromatase inhibitors - cell viability counter screen (AID 743084);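 also: cells stimulated with testosterone during compound exposure; nearly all actives have a fitted effect of over 55% in size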; also: potency is read from the fitted curve at half-maximal effect
[12] = target: Aryl hydrocarbon receptor (Homo sapiens) (UniProt P35869); assay: qHTS assay to identify small molecule that activate the aryl hydrocarbon receptor (AhR) signaling pathway (AID 743085);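 also: HG2L7.5c1 human HepG2 liver cells with stably integrated DRE-driven firefly reporter; series mostly up to about 70 µM; nearly all actives have a fitted effect of over 15% in size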
Sequence of Aryl hydrocarbon receptor (Homo sapiens) (P35869 whole entry, looked up): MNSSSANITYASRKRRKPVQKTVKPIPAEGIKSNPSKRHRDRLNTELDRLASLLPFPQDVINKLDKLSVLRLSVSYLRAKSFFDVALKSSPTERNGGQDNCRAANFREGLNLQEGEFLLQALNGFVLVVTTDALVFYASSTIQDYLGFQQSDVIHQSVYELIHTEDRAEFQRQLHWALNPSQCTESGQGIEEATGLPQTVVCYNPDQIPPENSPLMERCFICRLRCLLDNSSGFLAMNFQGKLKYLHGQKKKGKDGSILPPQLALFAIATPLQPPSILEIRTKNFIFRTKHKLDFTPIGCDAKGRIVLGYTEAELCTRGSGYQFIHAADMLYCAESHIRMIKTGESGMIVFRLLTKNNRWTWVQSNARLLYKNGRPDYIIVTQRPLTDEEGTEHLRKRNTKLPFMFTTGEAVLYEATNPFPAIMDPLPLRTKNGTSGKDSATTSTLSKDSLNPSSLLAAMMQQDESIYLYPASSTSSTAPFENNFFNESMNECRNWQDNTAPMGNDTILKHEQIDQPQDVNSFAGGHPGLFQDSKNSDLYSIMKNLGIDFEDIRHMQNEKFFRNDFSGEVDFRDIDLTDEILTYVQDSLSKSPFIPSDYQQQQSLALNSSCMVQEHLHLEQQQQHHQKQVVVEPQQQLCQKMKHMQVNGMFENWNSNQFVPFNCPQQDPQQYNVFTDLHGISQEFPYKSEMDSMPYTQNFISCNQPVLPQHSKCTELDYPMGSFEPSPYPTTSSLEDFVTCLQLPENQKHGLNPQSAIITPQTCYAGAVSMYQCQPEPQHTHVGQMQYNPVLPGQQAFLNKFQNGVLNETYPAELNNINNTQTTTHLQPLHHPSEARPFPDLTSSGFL
In short: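 HepG2 cells stably carrying a 20-DRE firefly luciferase reporter (HG2L7.5c1) treated with compound for 24 hr at 37C. Luciferase read by ONE-Glo luminescence, with CellTiter-Fluor viability read first.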

[13] = qHTS assay to identify small molecule that activate the aryl hydrocarbon receptor (AhR) signaling pathway - cell viability counter screen (AID 743086); also: nearly all actives have a fitted effect of over 45% in size; also: potency is read from the fitted curve at half-maximal effect
In short: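 HepG2-AhR-luc (HG2L7.5c1) cells, 4000/well, were preincubated 5 h at 37C, exposed to compound in qHTS format for 24 hr at 37C, then given CellTiter-Fluor for 30 min; viability was read as fluorescence in the reporter wells.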

[14] = target: Peroxisome proliferator-activated receptor gamma (Homo sapiens) (UniProt P37231); assay: qHTS assay to identify small molecule agonists of the peroxisome proliferator-activated receptor gamma (PPARg) signaling pathway (AID 743094; active = well fitted activation curve with a large enough effect in the signal ratio in the repeat runs, not every such curve was filed as active; the % refers to the signal ratio)
Sequence of Peroxisome proliferator-activated receptor gamma (Homo sapiens) (P37231 whole entry, looked up): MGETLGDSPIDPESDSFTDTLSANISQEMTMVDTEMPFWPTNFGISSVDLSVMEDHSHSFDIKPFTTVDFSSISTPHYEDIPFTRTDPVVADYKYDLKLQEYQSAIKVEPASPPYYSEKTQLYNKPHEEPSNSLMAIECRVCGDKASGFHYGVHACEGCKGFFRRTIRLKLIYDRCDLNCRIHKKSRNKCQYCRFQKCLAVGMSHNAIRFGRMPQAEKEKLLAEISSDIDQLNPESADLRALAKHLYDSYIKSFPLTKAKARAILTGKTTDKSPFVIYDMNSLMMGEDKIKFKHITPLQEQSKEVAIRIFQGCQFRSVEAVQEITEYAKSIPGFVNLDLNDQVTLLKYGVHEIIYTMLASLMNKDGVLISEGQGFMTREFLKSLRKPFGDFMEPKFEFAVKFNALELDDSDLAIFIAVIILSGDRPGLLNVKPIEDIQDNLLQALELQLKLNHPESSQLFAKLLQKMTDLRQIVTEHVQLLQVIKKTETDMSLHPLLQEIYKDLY
In short: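 Compounds dissolved in DMSO were added to PPARg UAS-bla HEK293H cells for 17 h at 37C, and reporter expression was quantified by fluorescence intensity after 1 h with LiveBLAzer B/G FRET substrate.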

[15] = qHTS assay for small molecule activators of the heat shock response signaling pathway - cell viability counter screen (AID 743209); also: nearly all actives have a fitted effect of over 50% in size
In short: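 Readout: CellTiter-Glo luminescence, 30 min at room temperature. System: HSE-bla HeLa cells, 1500/well, plated overnight. Treatment: compounds in DMSO, 5 h at 37 C.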

[16] = qHTS assay to identify small molecule agonists of the peroxisome proliferator-activated receptor delta (PPARd) signaling pathway - cell viability counter screen (AID 743211); also: nearly all actives have a fitted effect of over 55% in size
In short: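 PPARd-bla HEK293H cells (3000/well) were pre-incubated 5 h at 37 C, then exposed to compound for 17 h at 37 C. After 2 h with LiveBLAzer substrate, CellTiter-Glo was added to the same wells; luminescence read after 30 min at room temperature.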

NC(=O)[C@@H]1CCCN1C(=O)[C@H](Cc1cnc[nH]1)NC(=O)[C@@H]1CCC(=O)N1
Potency [1]: inactive | Potency [2]: inactive | Potency [3]: inactive | Potency [4]: inactive | Potency [5]: inactive | Potency [6]: inactive | Potency [7]: inactive | Potency [8]: inactive | Potency [9]: inactive | Potency [10]: inactive | Potency [11]: inactive | Potency [12]: inactive | Potency [13]: inactive | Potency [14]: inactive

CN[C@@H]1[C@@H](O[C@H]2O[C@H](CO)[C@@H](N)[C@H](O)[C@H]2O)O[C@H]2C[C@@H](N)[C@@H](O[C@H]3[C@H](O)[C@@H](O)[C@H](N)C[C@@H]3N)O[C@@H]2[C@@H]1O
Potency [1]: inactive | Potency [2]: inactive | Potency [3]: inactive | Potency [4]: inactive | Potency [5]: inactive | Potency [6]: inactive | Potency [7]: inactive | Potency [8]: inactive | Potency [9]: inactive | Potency [10]: inactive | Potency [11]: inactive | Potency [12]: inactive | Potency [13]: inactive | Potency [14]: inactive

CC[C@H]1OC(=O)[C@H](C)C(=O)[C@H](C)[C@@H](O[C@@H]2O[C@H](C)C[C@H](N(C)C)[C@H]2O)[C@](C)(OC)C[C@@H](C)C(=O)[C@H](C)[C@H]2N(CCCCn3cnc(-c4cccnc4)c3)C(=O)O[C@]12C
Potency [1]: inactive | Potency [2]: inactive | Potency [3]: inactive | Potency [4]: inactive | Potency [5]: inactive | Potency [6]: inactive | Potency [7]: inactive | Potency [8]: inactive | Potency [9]: inactive | Potency [10]: inactive | Potency [11]: inactive and 15 µM (active) | Potency [12]: inactive | Potency [13]: inactive and 21.1 µM (active) | Potency [14]: inactive

O=C1C2CC3CC1CC(O)(C3)C2
Potency [1]: inactive | Potency [2]: inactive | Potency [3]: inactive | Potency [4]: inactive | Potency [5]: inactive | Potency [6]: inactive | Potency [7]: inactive | Potency [8]: inactive | Potency [9]: inactive | Potency [10]: inactive | Potency [11]: inactive | Potency [12]: inactive | Potency [13]: inactive | Potency [14]: inactive

NCC(O)CC(=O)O (stereo unspecified)
Potency [1]: inactive | Potency [2]: inactive | Potency [3]: inactive | Potency [4]: inactive | Potency [5]: inactive | Potency [6]: inactive | Potency [7]: 16.8 µM (active) | Potency [8]: inactive | Potency [9]: inactive | Potency [10]: inactive | Potency [11]: inactive | Potency [12]: inactive | Potency [13]: inactive | Potency [14]: inactive

C1CCc2nnnn2CC1
Potency [1]: inactive | Potency [2]: inactive | Potency [3]: inactive | Potency [4]: inactive | Potency [5]: inactive | Potency [6]: inactive | Potency [7]: inactive | Potency [8]: inactive | Potency [9]: inactive | Potency [11]: inactive | Potency [13]: inactive | Potency [14]: inactive

CC(=NCc1ccccc1)c1ccccc1O
Potency [1]: inactive | Potency [2]: inactive | Potency [3]: inactive | Potency [4]: inactive | Potency [5]: inactive | Potency [6]: inactive | Potency [7]: inactive | Potency [8]: inactive | Potency [9]: inactive | Potency [10]: inactive | Potency [11]: inactive | Potency [12]: inactive | Potency [13]: inactive | Potency [14]: inactive

COc1ccc([C@@H]2CC(=O)c3c(O)cc(O[C@@H]4O[C@H](CO[C@@H]5O[C@@H](C)[C@H](O)[C@@H](O)[C@H]5O)[C@@H](O)[C@H](O)[C@H]4O)cc3O2)cc1O
Potency [1]: inactive | Potency [2]: inactive | Potency [3]: inactive | Potency [4]: inactive | Potency [5]: inactive | Potency [6]: inactive | Potency [7]: inactive | Potency [8]: inactive | Potency [10]: inactive | Potency [11]: inactive | Potency [12]: inactive | Potency [13]: inactive | Potency [14]: inactive

O=C(N[C@H](CO)[C@H](O)c1ccc([N+](=O)[O-])cc1)C(Cl)Cl
Potency [1]: inactive | Potency [2]: inactive | Potency [3]: inactive | Potency [4]: inactive | Potency [5]: inactive | Potency [6]: inactive | Potency [7]: inactive | Potency [8]: inactive | Potency [9]: inactive | Potency [10]: inactive | Potency [11]: inactive | Potency [12]: inactive | Potency [13]: inactive | Potency [14]: inactive | Potency [15]: inactive | Potency [16]: inactive

OCCCNc1ccccc1
Potency [1]: inactive | Potency [2]: inactive | Potency [3]: inactive | Potency [4]: inactive | Potency [5]: inactive | Potency [6]: inactive | Potency [7]: inactive | Potency [8]: inactive | Potency [10]: inactive | Potency [11]: inactive | Potency [12]: inactive | Potency [13]: inactive | Potency [14]: inactive

CO/N=C(\C(=O)N[C@@H]1C(=O)N2C(C(=O)O)=C(CSc3nc(C)c(CC(=O)O)s3)CS[C@H]12)c1csc(N)n1
Potency [1]: inactive | Potency [2]: inactive | Potency [3]: inactive | Potency [4]: inactive | Potency [5]: inactive | Potency [6]: inactive | Potency [7]: inactive | Potency [8]: inactive | Potency [9]: inactive | Potency [10]: inactive | Potency [11]: inactive | Potency [12]: inactive | Potency [13]: inactive | Potency [14]: inactive

NC[C@@H]1CC[C@@H](N)[C@@H](O[C@H]2[C@H](O)[C@@H](O[C@H]3O[C@H](CO)[C@@H](O)[C@H](N)[C@H]3O)[C@H](N)C[C@@H]2N)O1
Potency [1]: inactive | Potency [2]: inactive | Potency [3]: inactive | Potency [4]: inactive | Potency [5]: inactive | Potency [6]: inactive | Potency [7]: 11.9 µM (active) | Potency [8]: inactive | Potency [9]: inactive | Potency [10]: inactive | Potency [11]: inactive | Potency [12]: inactive | Potency [13]: inactive | Potency [14]: inactive

CCCOC(=O)c1ccccc1O
Potency [1]: inactive | Potency [2]: inactive | Potency [3]: inactive | Potency [4]: inactive | Potency [5]: inactive | Potency [6]: inactive | Potency [7]: inactive | Potency [8]: inactive | Potency [10]: inactive | Potency [11]: inactive | Potency [12]: inactive | Potency [13]: inactive

C=CC1=C(C(=O)O)N2C(=O)[C@@H](NC(=O)/C(=N/OCC(=O)O)c3csc(N)n3)[C@H]2SC1 (stereo in doubt)
Potency [1]: inactive | Potency [2]: inactive | Potency [3]: inactive | Potency [4]: inactive | Potency [5]: inactive | Potency [6]: inactive | Potency [7]: inactive | Potency [8]: inactive | Potency [9]: inactive | Potency [10]: inactive | Potency [11]: inactive | Potency [12]: inactive | Potency [13]: inactive | Potency [14]: inactive

NC(=O)C1c2ccccc2CCc2ccccc21
Potency [1]: inactive | Potency [2]: inactive | Potency [3]: inactive | Potency [4]: inactive | Potency [5]: inactive | Potency [6]: inactive | Potency [7]: inactive | Potency [8]: inactive | Potency [9]: inactive | Potency [10]: inactive | Potency [11]: inactive | Potency [12]: inactive | Potency [13]: inactive | Potency [14]: inactive
